Experimental data published in PubChem BioAssay (Tox21).
Records with an inconclusive call do not appear. Where a call stands in place of a potency, no number is given. Activity calls are given as the source filed them. Unless noted, the call rests on the fitted dose curve; in most records, active means well fitted curve in the direction sought with a large enough effect in the repeat runs; inconclusive means weak or mixed curves; inactive means no such curve, though single readings can be large; an effect the other way counts as inactive or inconclusive.

Experiments:
[1] = qHTS assay to identify small molecule antagonists of the androgen receptor (AR) signaling pathway using the MDA cell line in the presence of 0.5 nM R1881 - cell viability counter screen (AID 1259242); further: nearly all actives have a fitted effect of over 45% in size
Outline: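 Human breast carcinoma MDA-kb2 cells, cultured without CO2, receive compounds alongside 0.5 nM (final) R1881 agonist. After 16 hr at 37C, viability is taken as live-cell protease signal.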

[2] = biological target: Androgen receptor (Homo sapiens) (UniProt P10275); test: qHTS assay to identify small molecule antagonists of the androgen receptor (AR) signaling pathway using the MDA cell line in the presence of 0.5 nM R1881 (AID 1259243); further: nearly all actives have a fitted effect of over 50% in size; further: potency means the concentration at half of the fitted maximal effect
Chain of Androgen receptor (Homo sapiens) (P10275 whole entry, looked up): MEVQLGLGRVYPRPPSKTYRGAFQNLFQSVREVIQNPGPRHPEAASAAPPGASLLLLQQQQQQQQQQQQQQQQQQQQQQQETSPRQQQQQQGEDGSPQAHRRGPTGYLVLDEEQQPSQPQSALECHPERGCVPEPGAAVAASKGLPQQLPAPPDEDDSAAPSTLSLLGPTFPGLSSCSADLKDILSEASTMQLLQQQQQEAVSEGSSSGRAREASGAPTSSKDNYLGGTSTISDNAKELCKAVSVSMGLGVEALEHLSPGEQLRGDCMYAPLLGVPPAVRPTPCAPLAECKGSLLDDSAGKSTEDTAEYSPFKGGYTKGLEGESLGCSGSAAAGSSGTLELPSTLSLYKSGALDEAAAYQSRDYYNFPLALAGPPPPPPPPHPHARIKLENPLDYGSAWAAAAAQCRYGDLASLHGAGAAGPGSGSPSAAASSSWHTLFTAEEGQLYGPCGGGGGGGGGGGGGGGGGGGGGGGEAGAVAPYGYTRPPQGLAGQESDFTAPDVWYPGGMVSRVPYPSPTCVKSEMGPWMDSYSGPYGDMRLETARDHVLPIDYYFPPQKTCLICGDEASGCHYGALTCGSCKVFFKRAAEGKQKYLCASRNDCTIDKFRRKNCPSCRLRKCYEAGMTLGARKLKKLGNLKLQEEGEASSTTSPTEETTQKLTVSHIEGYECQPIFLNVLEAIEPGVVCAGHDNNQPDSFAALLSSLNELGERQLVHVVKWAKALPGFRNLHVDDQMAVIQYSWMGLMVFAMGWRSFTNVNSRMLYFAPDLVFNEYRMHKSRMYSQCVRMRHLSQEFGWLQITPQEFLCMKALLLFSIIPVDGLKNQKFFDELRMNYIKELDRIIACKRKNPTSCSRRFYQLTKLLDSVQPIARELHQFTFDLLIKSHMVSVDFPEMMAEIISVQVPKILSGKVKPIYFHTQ
Outline: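 Cells: MDA-kb2 (MMTV-luc). Stimulus: 0.5 nM R1881. Time: 16 hr, 37C, no CO2. Detection: ONE-Glo luminescence after 30 min at RT.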

[3] = biological target: Estrogen receptor (Homo sapiens) (UniProt P03372); test: qHTS assay to identify small molecule antagonists of the estrogen receptor alpha (ER-alpha) signaling pathway using the BG1 cell line in the presence of 0.1 nM 17-beta-estradiol (AID 1259244); further: nearly all actives have a fitted effect of over 50% in size; further: potency means the concentration at half of the fitted maximal effect
Chain of Estrogen receptor (Homo sapiens) (P03372 whole entry, looked up): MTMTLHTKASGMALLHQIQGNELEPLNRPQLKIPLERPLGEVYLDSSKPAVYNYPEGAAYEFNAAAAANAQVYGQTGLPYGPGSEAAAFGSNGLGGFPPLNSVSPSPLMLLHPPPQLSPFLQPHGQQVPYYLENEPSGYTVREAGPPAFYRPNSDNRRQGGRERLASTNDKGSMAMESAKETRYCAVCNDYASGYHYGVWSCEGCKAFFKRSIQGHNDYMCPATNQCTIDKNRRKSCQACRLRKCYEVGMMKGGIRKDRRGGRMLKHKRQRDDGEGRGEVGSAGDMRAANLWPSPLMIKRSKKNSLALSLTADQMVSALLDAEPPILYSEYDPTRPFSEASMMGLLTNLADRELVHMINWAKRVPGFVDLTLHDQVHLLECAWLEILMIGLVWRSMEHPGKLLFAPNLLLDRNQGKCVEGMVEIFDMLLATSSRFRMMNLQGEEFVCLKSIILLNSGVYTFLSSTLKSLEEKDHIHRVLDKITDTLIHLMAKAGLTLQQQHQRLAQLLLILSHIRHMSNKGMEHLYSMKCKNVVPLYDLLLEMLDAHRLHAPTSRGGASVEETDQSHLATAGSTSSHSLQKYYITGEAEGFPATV
Outline: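 Seeding of stripped-serum-adapted VM7Luc4E2 cells, 24 h attachment, compound transfer, then 0.1 nM final 17beta-estradiol; after 22 h incubation, ONE-Glo reagent and luminescence reading.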

[4] = qHTS assay to identify small molecule HDAC inhibitors (AID 1259364);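 further: wild-type HCT-116 cells with endogenous class I/II HDAC activity; top concentration of the series differs between compounds; nearly all actives have a fitted effect of over 45% in size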
Outline: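 After a 2 hr compound incubation (37C, 5% CO2), HCT-116 cells seeded at 1,500/well the day before received HDAC-Glo reagent; signal read as luminescence after 30 min at room temperature.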

[5] = qHTS assay to identify small molecule HDAC inhibitors - cell viability counter screen (AID 1259365); further: series mostly up to about 92 µM; nearly all actives have a fitted effect of over 50% in size
Outline: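 Measured quantity is CellTiter-Glo luminescence from wild-type HCT-116 cells after compound incubation of 2hr at 37C, 5% CO2; reagent developed 30min at room temperature.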

[6] = qHTS assay to identify small molecule agonists of the sonic hedgehog signaling (Shh) pathway - cell viability counter screen (AID 1259366); further: nearly all actives have a fitted effect of over 50% in size
Outline: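 In quantitative high-throughput format, 3T3 Gli1-Luc cells were exposed to compounds for 24hr and multiplexed for viability using CellTiter-Fluor, incubated 1hr at 37C before the fluorescence read.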

[7] = qHTS assay to identify small molecule antagonists of the sonic hedgehog signaling (Shh) pathway - cell viability counter screen (AID 1259367); further: nearly all actives have a fitted effect of over 55% in size
Outline: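 Tox21 library chemicals were tested on a Gli1-Luc NIH/3T3 clone (2,000 cells/well) stimulated by conditioned medium; viability was quantified as fluorescence from CellTiter-Fluor reagent added at 23 hr.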

[8] = qHTS assay to identify small molecule agonists of the sonic hedgehog signaling (Shh) pathway (AID 1259368; calls by dose curve;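 further: NIH/3T3-derived 3T3Gli1-Luc cells carrying a stable Gli1-driven firefly luciferase reporter; series mostly up to about 92 µM; nearly all actives have a fitted effect of over 15% in size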)
Outline: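 Stable NIH/3T3 Gli1-Luc reporter clone; 24 hr cpd exposure after a 4 hr settling period; luminescence endpoint.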

[9] = qHTS assay to identify small molecule antagonists of the sonic hedgehog signaling (Shh) pathway (AID 1259369; calls by dose curve; further: nearly all actives have a fitted effect of over 45% in size; further: potency means the concentration at half of the fitted maximal effect)
Outline: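 Gli1 transcriptional reporter (firefly Luc) in NIH/3T3 background, conditioned-medium activated. 24hr exposure, luminescence endpoint.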

[10] = biological target: Estrogen receptor beta (Homo sapiens) (UniProt Q92731); test: qHTS assay to identify small molecule antagonists of the estrogen receptor beta (ER-beta) signaling pathway (AID 1259378; active means well fitted inhibition curve with a large enough effect in the signal ratio in the repeat runs, not every such curve was filed as active; the % refers to the signal ratio; further: potency means the concentration at half of the fitted maximal effect)
Chain of Estrogen receptor beta (Homo sapiens) (Q92731 whole entry, looked up): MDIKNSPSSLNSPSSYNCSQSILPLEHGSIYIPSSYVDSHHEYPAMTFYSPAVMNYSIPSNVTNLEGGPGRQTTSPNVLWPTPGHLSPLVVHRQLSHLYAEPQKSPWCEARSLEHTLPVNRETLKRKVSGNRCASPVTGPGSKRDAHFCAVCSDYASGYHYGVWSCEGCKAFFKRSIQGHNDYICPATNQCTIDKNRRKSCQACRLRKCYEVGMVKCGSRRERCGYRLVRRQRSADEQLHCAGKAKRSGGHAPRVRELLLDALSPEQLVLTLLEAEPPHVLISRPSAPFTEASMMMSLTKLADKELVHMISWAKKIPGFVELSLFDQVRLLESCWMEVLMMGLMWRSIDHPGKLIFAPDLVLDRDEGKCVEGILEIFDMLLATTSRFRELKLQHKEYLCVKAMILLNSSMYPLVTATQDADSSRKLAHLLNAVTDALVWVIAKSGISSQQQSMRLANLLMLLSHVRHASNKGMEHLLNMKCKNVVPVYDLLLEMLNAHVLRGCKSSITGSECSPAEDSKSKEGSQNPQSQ
Outline: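 ER-beta-UAS-bla HEK293T cells in 2% charcoal-stripped FBS medium treated with compound plus 1nM final 17-beta-estradiol for 16 hr at 37C. Beta-lactamase reporter read by FRET substrate fluorescence after 2 hours at room temperature.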

[11] = qHTS assay to identify small molecule agonists of the androgen receptor (AR) signaling pathway in the presence of an antagonist - cell viability counter screen (AID 1259379);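 further: MDA-kb2 human breast cancer cells carrying an MMTV luciferase reporter; series mostly up to about 92 µM; nearly all actives have a fitted effect of over 25% in size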
Outline: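 Counter screen for cell viability run in parallel with the AR agonist-mode luciferase assay. MDA-kb2 cells were co-treated with nilutamide (3.0uM final) and compounds, then incubated 16 hr at 37C, and CellTiter-Fluor fluorescence was measured.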

[12] = qHTS assay to identify small molecule agonists of the estrogen receptor beta (ER-beta) signaling pathway - cell viability counter screen (AID 1259380); further: nearly all actives have a fitted effect of over 30% in size; further: potency means the concentration at half of the fitted maximal effect
Outline: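 In this qHTS counter screen, HEK293T cells carrying an ER-beta/UAS beta-lactamase reporter, grown in 2% charcoal-stripped FBS, received compound for 16 hr; ATP-based CellTiter-Glo luminescence was then read after 30 min at room temperature.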

[13] = biological target: Androgen receptor (Homo sapiens) (UniProt P10275); test: qHTS assay to identify small molecule agonists of the androgen receptor (AR) signaling pathway in the presence of an antagonist (AID 1259381; calls by dose curve; further: nearly all actives have a fitted effect of over 15% in size)
Outline: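 AR antagonist background: nilutamide 3.0uM final. Cell line: MDA-kb2, MMTV-driven luciferase, responsive to both AR and GR. Exposure 16hr, 37C, no CO2; ONE-Glo luminescence.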

[14] = qHTS assay to identify small molecule antagonists of the estrogen receptor beta (ER-beta) signaling pathway - cell viability counter screen (AID 1259382); further: nearly all actives have a fitted effect of over 55% in size; further: potency means the concentration at half of the fitted maximal effect
Outline: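 HEK293T ER-beta-UAS-bla, 2% charcoal-stripped FBS; compounds + 1nM E2 16 hr 37C; CellTiter-Glo luminescence, 30 min RT.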

[15] = biological target: Estrogen receptor (Homo sapiens) (UniProt P03372); test: qHTS assay to identify small molecule agonists of the estrogen receptor alpha (ER-alpha) signaling pathway in the presence of an antagonist (AID 1259383; calls by dose curve; further: top concentration of the series differs between compounds; nearly all actives have a fitted effect of over 15% in size)
Outline: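 ER-alpha agonism measured under antagonist challenge: 10.0nM ICI-182,780 (final) plus compound, 15 concentrations, 22hr, VM7Luc4E2 ERE-luciferase cells. Read by luminescence.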

[16] = qHTS assay to identify small molecule agonists or antagonists of the thyroid stimulating hormone receptor (TSHR) signaling pathway - wild type cell line counter screen (AID 1259384; calls by dose curve)
Outline: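 Wild-type Hek293 cells, 800/well, 18 h at 37C, then compound with Ro20-1724 for 30 min RT. cAMP by HTRF (cAMP-d2/anti-cAMP cryptate), 1 h RT, fluorescence read. 15 concentrations, triplicates.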

[17] = qHTS assay to identify small molecule agonists of the estrogen receptor alpha (ER-alpha) signaling pathway in the presence of an antagonist - cell viability counter screen (AID 1259386);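 further: series mostly up to about 92 µM; cells exposed to compounds for 22 h at 37 °C before the viability read; nearly all actives have a fitted effect of over 30% in size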
Outline: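 Steps: 5-day stripped-FBS culture; seed and incubate 24hr; add ICI-182,780 (10.0nM final); pin 15-point compound titration; incubate 22hr at 37C; add CellTiter-Fluor at 21hr; read fluorescence.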

[18] = biological target: Estrogen receptor beta (Homo sapiens) (UniProt Q92731); test: qHTS assay to identify small molecule agonists of the estrogen receptor beta (ER-beta) signaling pathway (AID 1259377; active means well fitted activation curve with a large enough effect in the signal ratio in the repeat runs, not every such curve was filed as active; the % refers to the signal ratio)
Outline: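 Reporter cells (HEK293T, ER-beta-UAS-bla) receive compounds or DMSO after a 6 hr pre-incubation. They then incubate 16 hr at 37C/5% CO2, and fluorescence from LiveBLAzer B/G substrate is measured after 2 hours at room temperature.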

[19] = biological target: Thyrotropin receptor (Homo sapiens) (UniProt P16473); test: qHTS assay to identify small molecule antagonists of the thyroid stimulating hormone receptor (TSHR) signaling pathway (AID 1259385; calls by dose curve; further: nearly all actives have a fitted effect of over 20% in size)
Chain of Thyrotropin receptor (Homo sapiens) (P16473 whole entry, looked up): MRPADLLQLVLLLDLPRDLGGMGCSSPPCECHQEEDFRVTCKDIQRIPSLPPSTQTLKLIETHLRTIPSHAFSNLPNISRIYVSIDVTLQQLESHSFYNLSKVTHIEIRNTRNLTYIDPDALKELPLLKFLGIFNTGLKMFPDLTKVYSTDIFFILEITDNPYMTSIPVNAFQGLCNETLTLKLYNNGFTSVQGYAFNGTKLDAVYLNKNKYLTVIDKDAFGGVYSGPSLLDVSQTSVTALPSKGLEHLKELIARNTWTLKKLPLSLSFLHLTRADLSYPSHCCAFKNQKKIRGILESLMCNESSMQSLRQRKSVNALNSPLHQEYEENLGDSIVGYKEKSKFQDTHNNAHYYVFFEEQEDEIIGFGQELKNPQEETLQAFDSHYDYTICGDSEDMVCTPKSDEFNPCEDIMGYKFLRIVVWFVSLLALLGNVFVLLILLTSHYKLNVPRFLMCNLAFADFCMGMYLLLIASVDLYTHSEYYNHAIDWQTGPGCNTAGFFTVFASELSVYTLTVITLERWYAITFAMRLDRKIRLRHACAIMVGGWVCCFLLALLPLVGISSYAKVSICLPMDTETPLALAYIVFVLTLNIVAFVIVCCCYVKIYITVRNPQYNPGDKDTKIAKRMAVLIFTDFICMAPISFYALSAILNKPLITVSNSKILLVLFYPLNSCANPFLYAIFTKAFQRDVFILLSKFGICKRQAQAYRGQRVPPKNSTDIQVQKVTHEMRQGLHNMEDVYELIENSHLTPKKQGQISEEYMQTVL
Outline: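 TSHR-HEK293 cells (800/well) plated 18 h, then compounds with Ro20-1724 and TSH at 1.5 ng/mL final, 30 min at room temperature. cAMP quantified by HTRF (cAMP-d2/anti-cAMP-cryptate, 1 h); 15 concentrations in triplicate.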

[20] = qHTS assay to identify small molecule phospholipidosis (PLD) inducers (AID 1259344; active means well fitted curve in the direction sought with a large enough effect; an effect the other way counts as inactive or inconclusive)
Outline: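 Image-based: LipidTOX Red pit count/intensity per well and per cell; HepG2, 24 h compound at 37 C, PFA fixation, Hoechst counterstain.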

Structure (SMILES)	Potency [1]	Potency [2]	Potency [3]	Potency [4]	Potency [5]	Potency [6]	Potency [7]	Potency [8]	Potency [9]	Potency [10]	Potency [11]	Potency [12]	Potency [13]	Potency [14]	Potency [15]	outcome [16]	Potency [17]	Potency [18]	Potency [19]	Potency [20]
CCOCOCC	inactive	inactive	inactive	inactive	inactive	inactive	inactive	inactive	inactive	inactive	inactive	inactive	inactive	inactive	inactive	inactive	inactive	–	–	–
C=CC(=O)OCCN(CC)CC	inactive	inactive	inactive	inactive	inactive	inactive	inactive	inactive	inactive	–	inactive	inactive	–	inactive	inactive	inactive	inactive	–	–	–
Cc1cnccn1	inactive	inactive	inactive	inactive	inactive	inactive	inactive	inactive	inactive	inactive	inactive	inactive	inactive	inactive	inactive	–	inactive	inactive	–	–
c1cc[nH]c1	inactive	inactive	inactive	inactive	inactive	inactive	inactive	inactive	inactive	–	inactive	inactive	inactive	inactive	inactive	inactive	inactive	–	inactive	–
c1ccc2c(c1)CCC2	inactive	inactive	inactive	inactive	inactive	inactive	inactive	inactive	–	inactive	inactive	inactive	inactive	inactive	inactive	inactive	inactive	inactive	inactive	–
C[Si](C)(C)Cl	inactive	inactive	inactive	inactive	inactive	inactive	inactive	inactive	inactive	inactive	inactive	inactive	inactive	inactive	inactive	inactive	inactive	–	inactive	–
Cc1cccc(C)n1	inactive	inactive	inactive	inactive	inactive	inactive	inactive	inactive	inactive	inactive	inactive	inactive	inactive	inactive	inactive	inactive	inactive	inactive	inactive	–
CCc1c(Br)c(Br)c(Br)c(Br)c1Br	inactive	inactive	inactive	inactive	inactive	inactive	inactive	inactive	inactive	–	inactive	inactive	inactive	inactive	inactive	–	inactive	inactive	–	–
NC(=O)C(=O)N/N=C/c1ccc([N+](=O)[O-])o1	inactive	inactive	inactive	inactive	inactive	inactive	inactive	inactive	–	inactive	inactive	inactive	inactive	inactive	inactive	inactive	inactive	–	–	inactive
C/C=C/CO	inactive	inactive	inactive	inactive	inactive	inactive	inactive	inactive	inactive	–	inactive	inactive	–	inactive	inactive	inactive	inactive	–	inactive	–
COc1nccnc1CC(C)C	inactive	inactive	inactive	inactive	inactive	inactive	inactive	inactive	inactive	inactive	inactive	inactive	inactive	inactive	inactive	inactive	inactive	inactive	inactive	–
CCO[Si](C)(C)OCC	inactive	inactive	inactive	inactive	inactive	inactive	inactive	inactive	inactive	–	inactive	inactive	–	inactive	inactive	inactive	inactive	–	inactive	–
C#CC(O)CCC (configuration not stated)	inactive	inactive	inactive	inactive	inactive	inactive	inactive	inactive	inactive	inactive	inactive	inactive	–	inactive	inactive	inactive	inactive	inactive	inactive	–
CCC(C)c1ccccc1 (configuration not stated)	inactive	inactive	inactive	inactive	inactive	inactive	inactive	inactive	–	–	inactive	inactive	inactive	inactive	inactive	inactive	inactive	–	inactive	–
CCCCCCCOC(=O)c1ccccc1C(=O)OCCCCCCC	inactive	inactive	inactive	inactive	inactive	inactive	inactive	inactive	–	–	inactive	inactive	inactive	inactive	inactive	inactive	inactive	–	inactive	–
Clc1cccnc1	inactive	inactive	inactive	inactive	inactive	inactive	inactive	inactive	inactive	–	inactive	inactive	inactive	inactive	inactive	inactive	inactive	–	inactive	–

Structure (SMILES)	Potency [1]	Potency [2]	Potency [3]	Potency [4]	Potency [5]	Potency [6]	Potency [7]	Potency [8]	Potency [9]	Potency [10]	Potency [11]	Potency [12]	Potency [13]	Potency [14]	Potency [15]	outcome [16]	Potency [17]	Potency [18]	Potency [19]	Potency [20]
O=Cc1ccc(F)cc1	inactive	inactive	inactive	inactive	inactive	inactive	inactive	inactive	–	–	inactive	inactive	inactive	inactive	inactive	inactive	inactive	–	inactive	–
CC1CNCC(C)O1 (configuration not stated)	inactive	inactive	inactive	inactive	inactive	inactive	inactive	inactive	–	inactive	inactive	inactive	inactive	inactive	inactive	inactive	inactive	–	inactive	–
OCCCCl	inactive	inactive	inactive	inactive	inactive	inactive	inactive	inactive	inactive	–	inactive	inactive	inactive	inactive	inactive	inactive	inactive	–	–	–
CCCCCCCC(OC)OC	inactive	inactive	inactive	inactive	inactive	inactive	inactive	inactive	inactive	–	inactive	inactive	inactive	inactive	inactive	inactive	inactive	–	inactive	–
CCCC(C)CCC(C)=O (configuration not stated)	inactive	inactive	inactive	inactive	inactive	inactive	inactive	inactive	inactive	–	inactive	inactive	inactive	inactive	inactive	inactive	inactive	–	inactive	–
CCCCN(C)C	inactive	inactive	inactive	inactive	inactive	inactive	inactive	inactive	inactive	–	inactive	inactive	inactive	inactive	inactive	inactive	inactive	–	inactive	–
CCCC(=O)OCC(COC(=O)CCC)OC(=O)CCC	inactive	inactive	inactive	inactive	inactive	inactive	inactive	inactive	inactive	inactive	inactive	inactive	inactive	inactive	inactive	inactive	inactive	inactive	inactive	–
CCCCCCCC(=O)OCC	inactive	inactive	inactive	inactive	inactive	inactive	inactive	inactive	inactive	–	inactive	inactive	inactive	–	inactive	inactive	inactive	–	inactive	–
CC(=O)C=O	inactive	inactive	inactive	inactive	inactive	inactive	inactive	inactive	inactive	–	inactive	inactive	inactive	inactive	inactive	–	inactive	–	–	–
CC(C)(C)c1cc(CCC(=O)NCCCCCCNC(=O)CCc2cc(C(C)(C)C)c(O)c(C(C)(C)C)c2)cc(C(C)(C)C)c1O	inactive	inactive	inactive	inactive	inactive	inactive	inactive	inactive	inactive	inactive	inactive	inactive	inactive	inactive	inactive	inactive	inactive	inactive	inactive	–
C=CC/C=C/C/C=C/C/C=C/C	inactive	inactive	inactive	inactive	inactive	inactive	inactive	inactive	inactive	–	inactive	inactive	inactive	inactive	inactive	inactive	inactive	–	inactive	–
COc1ccc(-n2nc(CCC(=O)N(C)O)cc2-c2ccc(Cl)cc2)cc1	inactive	inactive	26.6 µM (active)	inactive	inactive	inactive	inactive	inactive	8.41 µM (active)	7.5 µM (active)	inactive	7.5 µM (active)	inactive	–	inactive	inactive	inactive	–	–	–
CC(=O)OC1CCCCC1	inactive	inactive	inactive	inactive	inactive	inactive	inactive	inactive	inactive	–	inactive	inactive	inactive	inactive	inactive	inactive	inactive	–	inactive	–
C=C(C)CCCC	inactive	inactive	inactive	inactive	inactive	inactive	inactive	inactive	–	inactive	inactive	inactive	inactive	inactive	inactive	inactive	inactive	–	–	–
CC(C)CCOCCC(C)C	inactive	inactive	inactive	inactive	inactive	inactive	inactive	inactive	inactive	inactive	inactive	inactive	inactive	inactive	inactive	inactive	inactive	inactive	inactive	–
Clc1ccc(C(Cn2ccnc2)OCc2c(Cl)cccc2Cl)c(Cl)c1 (configuration not stated)	inactive	8.41 µM (active)	inactive	inactive	inactive	–	inactive	inactive	–	–	inactive	29.8 µM (active)	inactive	23.7 µM (active)	inactive	inactive	inactive	–	inactive	inactive
